# Reference: PubChem BioAssay (NCI)
# The panel holds about 83,000 compounds, 20% with a hit somewhere; the sample as a whole holds those more often.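 Percent growth is the endpoint: 0 to 100 indicates growth inhibition (40 means 60% inhibition), 0 means no net growth, and negative values indicate cell death.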 Unmarked numbers belong to inactive results. Active and inactive are the calls of the source. Rule for the calls: active = growth percent below 10; inactive = the rest.
# Key:
# Test in all cases: NCI-60 one-dose screen, 48 h (100 = growth as untreated, 0 = no growth, -100 = all killed)
# Conditions in all cases: 10 µM
# HCT-15 colon = tested on: HCT-15 colon
# HT29 colon = tested on: HT29 colon
# SNB-75 CNS = tested on: SNB-75 CNS
# SNB-19 CNS = tested on: SNB-19 CNS
# U251 CNS = tested on: U251 CNS
# PC-3 prostate = tested on: PC-3 prostate
# SK-MEL-5 melanoma = tested on: SK-MEL-5 melanoma
# UACC-62 melanoma = tested on: UACC-62 melanoma
# LOX IMVI melanoma = tested on: LOX IMVI melanoma
# SK-MEL-28 melanoma = tested on: SK-MEL-28 melanoma
Structure (SMILES),growth (HCT-15 colon),growth (HT29 colon),growth (SNB-75 CNS),growth (SNB-19 CNS),growth (U251 CNS),growth (PC-3 prostate),growth (SK-MEL-5 melanoma),growth (UACC-62 melanoma),growth (LOX IMVI melanoma),growth (SK-MEL-28 melanoma)
C=C(C)[C@@H]1CC[C@]2(C(=O)OC)CC[C@]3(C)[C@H](CC[C@@H]4[C@@]5(C)CC[C@H](N)C(C)(C)[C@@H]5CC[C@]43C)[C@@H]12,-97.2% (active),-70.6% (active),-91.5% (active),-99.3% (active),-85.4% (active),-28.2% (active),-54.9% (active),-97.9% (active),-98.4% (active),-100% (active)
CN(C)c1ccc(/C=C/c2nc3ccccc3c(=O)n2CC(=O)Nc2ccc(Cl)cc2)cc1,42.2%,31.9%,64%,34.8%,39.7%,30.2%,55.7%,70.6%,9.3% (active),66%
O=C1Nc2ccc(F)cc2/C1=C/c1cccc(OCc2ccccn2)c1,10.5%,26.2%,116%,52.3%,7.32% (active),36.6%,31.1%,26.5%,1.13% (active),65.3%
CNC(=O)c1cc(-c2ccc(NC(=O)Nc3ccc(C)cc3)cc2)nc2cccnc12,93.6%,99.2%,107%,91.7%,101%,87.1%,95.4%,83.8%,101%,118%
COc1ccc(C2NC(=S)NC(C)=C2C(=O)OC(C)C)cc1OC (stereo not given),105%,115%,94.9%,98.9%,102%,96%,98.9%,90.5%,99.3%,109%
CCN1CCN(Cc2ccc(NC(=O)c3cccc(-n4cc(-c5ccc(NC(C)=O)nc5)nn4)c3)cc2C(F)(F)F)CC1,83.9%,61.7%,104%,122%,86.6%,112%,87.3%,82.4%,72.4%,53.3%
N#Cc1c(NC(=O)c2ccc(C(F)(F)F)cc2)sc2c1CCC(O)=C2,9.23% (active),38.2%,-3.93% (active),55.9%,28.2%,49.2%,-28.8% (active),13.8%,23.9%,41.6%
Cc1cc(=O)oc2cc(OCCCCOc3ccc(/C=C/C(=O)Nc4cccc(Cl)c4)cc3)ccc12,60.3%,86.4%,87.7%,74.7%,56.8%,91.2%,60.6%,75.3%,64.4%,86.8%
CN1CCN(c2ccc(Nc3nc(NCCNC(=O)c4ccc(C(F)(F)F)cc4)c4sccc4n3)cc2)CC1,-42.6% (active),-67% (active),-10.7% (active),31.5%,-17.7% (active),41%,-99.5% (active),-89.7% (active),-93.9% (active),-96.3% (active)
COc1ccc(CN2[C@H](C(=O)NCCCCCCC(=O)NO)Cc3c([nH]c4ccccc34)[C@H]2C2CC2)cc1,8.85% (active),6.33% (active),10.2%,6.72% (active),-20.8% (active),19.1%,-88% (active),-68.6% (active),-100% (active),9.84% (active)
CC1(c2ccccc2)NC(=O)N(CC(=O)Nc2ccc(C(=O)/C=C/c3ccc(Br)cc3)cc2)C1=O (stereo not given),19%,3.41% (active),41.6%,56.7%,15.1%,20.1%,27.5%,27.2%,-49.1% (active),48.9%
C#CCNC(=O)[C@]12CCC(C)(C)C[C@H]1C1=CC[C@@H]3[C@@](C)(CCC#N)[C@H](C(=C)C)CC[C@@]3(C)[C@]1(C)CC2,33.2%,48.9%,82.5%,64.3%,54.6%,26.3%,42.7%,52.1%,-53.1% (active),74.6%
CC1=C2C(=C[C@@](C)(COCOCCCl)[C@@H]2O)C(=O)[C@](C)(O)C12CC2,-38.9% (active),-11.9% (active),-53.2% (active),-24.4% (active),1.56% (active),0.191% (active),-62.3% (active),-87% (active),-82.2% (active),-82.7% (active)
CN(CCF)c1ccc(/C=C/C(=O)c2ccc(N)cc2O)cc1,49.8%,42.8%,102%,84.1%,70.3%,86.5%,68.1%,90.1%,78.9%,101%
COc1ccc(C(=O)NC(=S)N2CCN(c3ncnc4c3cnn4-c3ccccc3)CC2)cc1,42.7%,80.5%,31.7%,10.2%,55.1%,59%,71.6%,40.8%,62.3%,50%
CCCCSc1nc(Nc2ccc(/C(C)=N/NC(N)=S)cc2)c(C#N)c(-c2ccc(F)cc2)n1,62.7%,60.3%,53.5%,20.7%,7.7% (active),28.6%,75%,49.3%,6.74% (active),64%
COC[C@@H](CC(C)C)N=C1N/C(=C\c2ccc3ncsc3c2)C(=O)N1C,2.01% (active),6.85% (active),27.5%,14.6%,15.4%,23.6%,-57.3% (active),-64.9% (active),-51.2% (active),-1.69% (active)
CCCn1c(=O)c2[nH]c(-c3ccc(OCc4nc5ccc(C#N)cc5[nH]4)cc3)nc2n(CCC)c1=O,84.7%,88.5%,84.9%,80.8%,70.6%,55.4%,83.4%,49.2%,46.5%,90.8%
COc1ccc2[nH]cc(/C=N/Nc3ccc(Br)cn3)c2c1,6.98% (active),23.3%,43.7%,51.2%,20.1%,23%,21.9%,51.3%,7.7% (active),61.5%
CCCCCCCCCCCCCCCCCCCC(=O)NCCc1c[nH]c2ccc(O)cc12,96.2%,121%,129%,104%,99%,73.4%,110%,99.7%,76.7%,106%
O=C(Nc1ccc(OCc2ccccc2)cc1)Nc1ccc(Cl)c(C(F)(F)F)c1,9.69% (active),6.91% (active),-20.2% (active),8.37% (active),-10.2% (active),-0.967% (active),-96.6% (active),14.1%,-25.1% (active),14.3%
O=C(Cn1nc(-c2ccccc2)ccc1=O)NNC(=S)NC1CCCCC1,97.9%,127%,96.6%,100%,102%,96.4%,100%,96.2%,99%,108%
